# From PubChem BioAssay
# CtBP-E1A inh – CtBP/E1A binding inhibition. AlphaScreen GST-E1A/His-CtBP binding, 1536-well; hits give low values. activity change, % (no concentration beside the values). 0.49% of 340,000 active. AID 651724; in the data active = activity change below about -65%; inconclusive = mostly about -30% to -63%; also: % is scaled to controls: 0 for no effect and ±100 for the full control effect
#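 Protein mix (5X: 125 nM each GST-E1A, His-CtBP) was incubated with pinned compound 2 h at 37 deg C in dark, in 50 mM Tris pH 8.0 buffer with 300 mM NaCl. Glutathione donor and nickel acceptor beads followed; AlphaScreen signal read after 1 h.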
# Six1-Eya2 blk – inhibitors of human Six1/Eya2 interaction; Q15475+O00167; AlphaScreen GST-Six1/His-Eya2 binding, biochemical; hits give low values; activity change, % (test concentration not listed); 0.56% of 360,000 active; AID 651725; in the data active = activity change below about -65%; inconclusive = mostly about -30% to -63%; also: % is scaled to controls: 0 for no effect and ±100 for the full control effect
#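 AlphaScreen luminescence read after one hour at 37 °C in darkness. Pin-transferred compounds met GST-Six1 and His-Eya2 protein (5X stock 250 nM/500 nM) plus glutathione donor and Ni-chelate acceptor beads (5X, 50 ug/mL).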
# JMJD2A Tudor inh – inhibitors of human JMJD2A Tudor domain. 4.4% of 390,000 active. AID 504339. O75164. AlphaScreen JMJD2A-Tudor / H3K4me3 peptide binding. Potency, µM (top dose mostly 114 µM), without a hit: top-dose activity change, negative = inhibition, actives largely listed as inhibitors; also: potency is read from the fitted curve at half-maximal effect; % is scaled to controls: 0 for no effect and ±100 for the full control effect; nearly all actives have a fitted effect of over 50% in size
# BAZ2B block – BAZ2B (human) inhibition; 4.4% of 360,000 active; AlphaScreen BAZ2B-H3K14Ac peptide displacement; Potency, µM (top dose mostly 114 µM), for inactives: top-dose activity change, negative = inhibition, hits mostly inhibitors; Q9UIF8; also: potency is read from the fitted curve at half-maximal effect; % is scaled to controls: 0 for no effect and ±100 for the full control effect; nearly all actives have a fitted effect of over 60% in size
#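 BAZ2B (50 nM) with biotin-H3(5-23)K14Ac peptide (50 nM) in PBS pH 7.4, 0.01% Tween-20, preformed 30 min, then compound 30 min at room temperature; top concentration 110uM. AlphaScreen streptavidin donor/nickel chelate acceptor beads (10 ug/mL final), 20 min dark, signal read.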
# HP1b chromo inh – HP1-beta chromodomain-methylated histone interaction inhibition | P83916 | AlphaScreen HP1-beta / biotin-H3K9me3 peptide binding | Potency, µM (highest dose often 114 µM), inactives show top-dose activity change, negative = inhibition, most hits filed as inhibitors | 0.56% of 390,000 active; also: potency is read from the fitted curve at half-maximal effect; nearly all actives have a fitted effect of over 70% in size
#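 AlphaScreen: HP1-beta (50 nM) preformed 30 min with biotin-H3(1-18)K9me3 peptide (50 nM) in PBS pH 7.4, 0.01% Tween-20. Compound added for 30 min at RT, then streptavidin donor/nickel chelate acceptor beads (10 ug/mL) for 30 min.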
# G9a block – G9a (human) methyltransferase inhibition. 8.8% of 350,000 active. AID 504332. Potency, µM (doses to about 102 µM), for the others: at the highest dose activity, negative = inhibition, most hits filed as inhibitors. G9a H3K9 monomethylation, AlphaScreen, 2 h. Q96KQ7; also: potency is read from the fitted curve at half-maximal effect; % is scaled to controls: 0 for no effect and ±100 for the full control effect; nearly all actives have a fitted effect of over 75% in size
#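 Step 1: enzyme (final 20 nM) with compound, 15 min RT. Step 2: substrate peptide 500 nM and SAM 20 uM, 2 h RT. Step 3: anti-H3K9me1 antibody and AlphaScreen beads, 10 min, then plate read.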
# The depositor's hits bear a star; ? = inconclusive; . = no result shown; ! = a repeat was not active; [ ] = remark or other dose. This is a sample that favours compounds with a hit; in the whole collection about 10% have one here. Unless noted, calls follow the shape of the dose curve; as a rule, active = well fitted inhibition curve with a large enough effect; inconclusive = small, poorly fitted or top-dose-only effect; inactive = no such curve, though single readings can be large or run the other way.
SMILES,CtBP-E1A inh,Six1-Eya2 blk,JMJD2A Tudor inh,BAZ2B block,HP1b chromo inh,G9a block
CC[C@@H](C)[C@H](NC(=O)OC(C)(C)C)c1nnc(S(=O)(=O)Cc2cc(C)ccc2C)o1,0.5,-0.6,9.5%,-0.2%,86.8%,79.4µM*
CCC(C)NC(=O)C1=CC(c2ccc3c(c2)OCO3)=NS(=O)(=O)N1C (stereo not given),.,.,-4.3%,-8.9%,50.4%,-5.8%[59 µM]
CC1=Nc2ncnn2C(c2ccccc2)/C1=N\O (stereo not given),-1.4,-0.7,-11.6%,?,18.7%,50.1µM*
Nc1c(C(=O)O)ccc2c1C(=O)c1ccccc1C2=O,?,-28.5,?,35.5µM*,?,35.5µM*
CCC(C)(C)C1CCC2(CC1)NC(=S)N(c1ccccc1)N2 (stereo not given),.,0.9,-23.3%,?,38.9%,8.91µM*
CCOc1ccc(C(=S)NC2CCCCC2)cc1OC,-8.2,1.6,?,-4.8%,?,12.6µM*
CCOc1ccc(CN2CCNC(=O)C2CC(=O)N(C)Cc2nonc2C)cc1 (stereo not given),0.0,22.1,-5.8%,-32.9%,53.2%,50.1µM*
CCOC(=O)c1cc(S(=O)(=O)N2CCN(c3ccc(C)cc3C)CC2)[nH]n1,.,.,?,50.1µM*,-2.4%[57 µM],3.98µM*
CCOc1ccc(NC(=S)/C(=C(\[O-])c2ccc(C)c([N+](=O)[O-])c2)[n+]2ccccc2)cc1,-23.8,-17.0,-35.7%,?,-28.6%,?
Cc1cc(C)n2c(Nc3ccccc3)c(-c3ccccc3)nc2n1,.,.,-13.7%,-23.9%,27.7%,-3.9%[59 µM]
CC(=O)C1C(c2ccc(F)cc2)c2c(noc2C)CC1(C)O (stereo not given),-13.5,-1.0,-11.0%,0.1%,11.1%,-7.3%[12.7 µM]
COc1ccc(S(=O)(=O)NCC(c2ccco2)S(=O)(=O)c2cccs2)cc1C (stereo not given),.,.,-4.5%,-13.9%,33.9%,-22.1%[59 µM]
CC(NC(=O)Nc1cccc(F)c1)c1ccc2c(c1)OCO2 (stereo not given),-10.1,9.2,-6.9%,3.2%,44.0%,.
C=CCOc1ccc(/C=C2\SC(=S)N(C(C(=O)O)c3ccccc3)C2=O)cc1 (stereo not given),-5.1,-0.7,?,?,-20.8%,?
CCc1nnc(SCc2ccc(F)cc2Cl)c2cc3sc(C)cc3n12,.,.,89.1µM*,-15.1%,50.3%,-9.3%[59 µM]
Oc1ccc(/C=N/Nc2nn3cnnc3c3ccccc23)cc1,-89.8*,-88.9*,3.5%,-16.0%,35.5%,.
CCc1ccc(NC(=O)Cn2c(=O)n(CCC(C)C)c(=O)c3cccnc32)cc1,.,.,-12.0%,6.6%,51.5%,-8.2%[59 µM]
CC1=CC(c2ccccc2)n2ncnc2N1 (stereo not given),3.2,2.3,-4.1%,.,41.7%,.
O=C(CSc1nc2ccccc2n1S(=O)(=O)c1ccccc1)N1CCCC1,2.8,-2.5,-2.1%,1.5%,24.8%,50.1µM*
CCN(CC)[C@@H](C)CN1c2ccccc2Sc2ccccc21,.,.,.,.,.,8.91µM*
Cc1cc(O)c(C(C)C)cc1NC(=O)Nc1cc(Cl)ccc1Cl,7.1,3.0,44.7µM*,.,?,.
c1cn(CCCNC2CCCCCCC2)cn1,0.0,-21.6,39.8µM*,.,?,.
CCCc1cc(=O)[nH]c(SCC(=O)N(CC(C)C)C2CCS(=O)(=O)C2)n1 (stereo not given),6.2,5.7,-10.7%,-0.3%,38.4%,4.2%[12.7 µM]
NC(N)=Nc1nc(CSCC/C(N)=N/S(N)(=O)=O)cs1,-5.6,-0.7,22.4µM*,2.4%,19.4%,-4.4%[59 µM]
CCC(=Nc1ccc(N)cc1)C1=C(O)C(C(=O)OC)C(C)(C)CC1=O (stereo not given),7.1,-20.2,-35.4%,?,-12.7%,50.1µM*
SMILES,CtBP-E1A inh,Six1-Eya2 blk,JMJD2A Tudor inh,BAZ2B block,HP1b chromo inh,G9a block
O=c1c2cc(N3CCOCC3)ccc2[nH]c(=S)n1CCCN1CCCCC1,3.6,-3.2,?,2.0%,24.6%,-18.4%[12.7 µM]
COc1ccc(C(=O)N(Cc2ccccc2)Cc2ccc(OC)c(COc3ccc(NC(C)=O)cc3)c2)cc1,.,.,?,.,-0.1%,.
O=CN/N=C/c1c(O)ccc2ccccc12,.,-90.8*,-5.8%,-0.9%,54.2%,18.8%[59 µM]
COc1cc(NC(=O)CSc2nncn2C)c(C)cc1[N+](=O)[O-],-10.9,-0.1,-9.7%,-4.1%,25.7%,8.7%
CCCc1ccc(C(=O)NNc2cc(Cl)ccc2Cl)cc1,10.2,14.8,-1.4%,1.6%,14.5%,?
O=C(NC(=S)N1CCCCC1CO)c1cc(Br)ccc1Cl (stereo not given),-2.4,34.4,7.94µM*,5.7%,-13.2%,?
Cc1ccccc1N(CC(=O)N/N=C/c1ccc(N(C)C)cc1)C(=O)c1ccccc1,?,?,20µM*,56.2µM*,?,?
Cc1nnc(N2CCN(C(=O)NC(C)C)CC2)c2nn(-c3ccccc3)c(C)c12,.,.,-10.3%,-12.8%,43.5%,2.2%[59 µM]
CN[C@H](CC(=O)O)C(=O)O,12.8,6.7,22.4µM*,.,-19.8%,22.4µM*!
Cc1ccc(CN2C(=O)N/C(=C\c3ccc(N4CCOCC4)cc3)C2=O)cc1,0.1,10.2,-8.6%,-10.9%,18.6%,-1.6%[59 µM]
Cc1ccc2oc(-c3ccc(C)c(NC(=O)/C=C/c4ccc(Cl)cc4)c3)nc2c1,.,.,-1.5%,-12.8%,19.3%,-27.2%[59 µM]
CCOc1ccc(NC(C(=O)Nc2cccc(C(C)=O)c2)c2ccccc2)cc1 (stereo not given),9.4,?,?,39.8µM*,-37.4%,44.7µM*
C/C(=N\Nc1nc2ccccc2nc1C)c1ccccc1O,-0.2,-2.3,-21.0%,-13.4%,-8.2%,22.4µM*
Clc1cccc2c1CCN(Cc1nc(-c3cnccn3)no1)C2,-7.4,4.6,0.0%,-18.7%,17.9%,39.8µM*
COc1ccccc1/C=C1\CCCC2=C1Nc1nnnn1C2c1ccccc1OC (stereo not given),0.2,-3.3,?,?,7.0%,10µM*
O=[N+]([O-])c1ccc(C2=NN(c3ccccc3)C(c3ccco3)C2)cc1 (stereo not given),3.4,0.0,?,-33.4%,?,?
Cc1ccc(C(=O)C2=C(O)C(=O)N(CCN3CCOCC3)C2c2ccccn2)o1 (stereo not given),.,.,.,?,.,2.24µM*
CN1C(=O)c2cccc3c(S(=O)(=O)NCCc4ccccc4)ccc1c23,-15.2,-1.7,53.0%,41.4%,115.2%,31.3%
CCCOc1ccc(C(=O)NC(=S)Nc2nc(C)c(C(=O)N(C)C)s2)cc1,-5.6,-11.2,-33.8%,-34.4%,2.5%,11.2µM*
COc1cccc(N2CCN(S(=O)(=O)c3cccc4nsnc34)CC2)c1,-5.5,5.3,-25.5%,-37.1%,16.5%,56.2µM*
